RORgamma inh: qHTS for inhibitors of ROR gamma transcriptional activity. Nuclear receptor ROR-gamma (Mus musculus), P51450. Drosophila S2 Gal4-RORgamma UAS-luciferase reporter, 20 h. Potency, µM (top dose mostly 53.6 µM), for the others: at the top dose activity change, negative = inhibition, usual class: inhibitors. 310,000 compounds, 5.4% hits. AID 2551, 2010; also: potency is read from the fitted curve at half-maximal effect; nearly all actives have a fitted effect of over 60% in size
Target sequence (P51450 whole entry, looked up, the tested form may be a part): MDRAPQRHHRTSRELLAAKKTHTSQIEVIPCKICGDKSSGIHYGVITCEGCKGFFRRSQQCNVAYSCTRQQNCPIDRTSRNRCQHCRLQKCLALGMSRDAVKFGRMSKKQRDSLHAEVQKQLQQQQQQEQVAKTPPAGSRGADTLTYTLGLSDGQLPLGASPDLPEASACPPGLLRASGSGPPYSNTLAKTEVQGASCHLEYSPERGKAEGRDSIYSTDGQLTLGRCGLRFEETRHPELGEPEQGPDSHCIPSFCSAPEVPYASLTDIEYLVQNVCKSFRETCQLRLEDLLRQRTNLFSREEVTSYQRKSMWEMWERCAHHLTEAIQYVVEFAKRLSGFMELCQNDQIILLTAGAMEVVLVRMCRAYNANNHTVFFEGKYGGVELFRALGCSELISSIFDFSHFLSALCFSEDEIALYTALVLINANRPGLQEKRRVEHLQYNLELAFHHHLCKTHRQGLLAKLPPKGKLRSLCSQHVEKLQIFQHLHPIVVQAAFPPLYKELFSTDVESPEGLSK
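Schneider cells (Drosophila), stable Gal4 DBD–ROR gamma + UAS-luc; 1 hr cmpd preincubation; Cu2+ induction 700 uM final; 20 hr ambient; luminescence.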
DT40 TDP1 CPT: qHTS for Inhibitors of human tyrosyl-DNA phosphodiesterase 1 (TDP1): qHTS in cells in presence of CPT. chicken DT40 Tdp1-/-;hTDP1 cells + 20 nM CPT, ATP luminescence, 48 h. Potency, µM (series often up to 46.2 µM), for inactives: top-dose activity change, negative = growth inhibition, hits mostly inhibitors. 420,000 compounds, 12% hits. AID 686979, 2013; also: potency is read from the fitted curve at half-maximal effect; nearly all actives have a fitted effect of over 55% in size
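Chicken DT40 Tdp1-/- cells stably complemented with human TDP1 were seeded at 400 cells/well in medium containing 20 nM camptothecin, exposed to pin-transferred compounds, and grown at 37 °C for at least 48 hr. Viability was read as ATP luminescence.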
LDHA inh: qHTS assay for inhibitors of human lactate dehydrogenase. L-lactate dehydrogenase A chain (Homo sapiens), P00338. purified LDHA, NADH/diaphorase-resazurin fluorescence; stronger effect = lower value. activity change, % (values are at about 110 or 230 µM). 480,000 compounds, 0.15% hits. AID 1347041, 2019; in the data active = activity change below about -30%; inconclusive = mostly about -25% to -30%;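 also: plate controls were DMSO wells for no effect and wells without enzyme for full effect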
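Human LDH5 (2 nM) was incubated with 0.06 mM NADH and 0.2 mM pyruvate for 5 min at room temperature in Tris pH 7.4. Remaining NADH was coupled through diaphorase/resazurin, and resorufin fluorescence was read at 0 and 20 min.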
IL1B secr inh: qHTS for Inhibitors of Inflammasome Signaling: IL-1-beta AlphaLISA Primary Screen; 360,000 compounds, 4.7% hits; activity change, % at 57.5 µM; THP-1 LPS/ATP IL-1B secretion, AlphaLISA, 16 h; stronger effect = lower value; AID 743279, 2014; in the data active = activity change below about -50%; inconclusive = mostly about -30% to -49%
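Secreted IL-1B measured by AlphaLISA bead assay after 16 h compound exposure of THP-1 cells; compounds (final up to 57.5 uM) added 1 h before LPS (250 ng/mL) and ATP (1.25 mM) stimulation; lower signal means less secretion.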
TDP1 cell noCPT: qHTS for Inhibitors of human tyrosyl-DNA phosphodiesterase 1 (TDP1): qHTS in cells in absence of CPT. Potency, µM (top dose mostly 46.2 µM), inactives show top-dose activity change, negative = growth inhibition, usual class: inhibitors. 420,000 compounds, 15% hits. AID 686978, 2013. DT40 Tdp1-/- hTDP1 cells, no CPT, ATP luminescence, 48 h; also: potency is read from the fitted curve at half-maximal effect; nearly all actives have a fitted effect of over 55% in size
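Seeded 400 DT40-hTDP1 cells/well (vehicle DMSO, no 20 nM CPT); pinned compounds; ≥48 hr at 37 °C; CellTiter-Glo luminescence as viability measure.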
Gal4-VP16 FLuc: VP16 counterscreen qHTS for inhibitors of ROR gamma transcriptional activity; 310,000 compounds, 3.5% hits; AID 2546, 2010; Drosophila S2 Gal4-VP16 UAS-luciferase, luminescence, 20 h; Potency, µM (highest dose often 53.6 µM), inactives show at the highest dose activity, negative = inhibition, usual class: inhibitors;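 also: Gal4-VP16 expression switched on by copper sulfate through the metallothionein promoter; potency is read from the fitted curve at half-maximal effect; nearly all actives have a fitted effect of over 50% in size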
Starred values were filed as active, the others as inactive; ? = inconclusive; · = no result shown; [ ] = another dose, or the depositor's remark. The list is not random: actives were taken first. Their share in the collection is about 18%. Unless noted, calls follow the shape of the dose curve; as a rule, active = well fitted curve in the direction sought with a large enough effect; inconclusive = small, poorly fitted or top-dose-only effect, or another doubt; inactive = no such curve, though single readings can be large; an effect the other way counts as inactive or inconclusive. Unless noted, % is scaled to controls: 0 for no effect and ±100 for the full control effect.

SMILES	RORgamma inh	DT40 TDP1 CPT	LDHA inh	IL1B secr inh	TDP1 cell noCPT	Gal4-VP16 FLuc
CCC(=O)Nc1ccc(C(=O)OCc2ccccc2Cl)cc1	-42%	?	-3	1	?	25%
CSc1ncc(CN2CCCC(C(=O)c3sccc3C)C2)cn1 (stereo unspecified)	3%	?	-4	54	?	12%
CC1c2cccn2-c2ccccc2CN1C(=O)Nc1ccc(F)cc1F (stereo unspecified)	·	·	-1	·	·	·
Cc1ccsc1C(=O)C1CCCN(Cc2cc3ccccc3o2)C1 (stereo unspecified)	11%	?	-17	11	?	-4%
Cc1cc(C(=O)Nc2ccccc2)nn1C(C)(C)C	-16%	-1%	-2	-4	-28%	-8%
Cc1ccccc1C(=O)Nc1sc2c(c1C(=O)O)CCC(C(C)(C)C)C2 (stereo unspecified)	·	10µM*	0	·	4.6µM*	·
Cc1ccccc1-n1c(Cn2cnc3c(N)ncnc32)nc2cccc(C)c2c1=O	·	·	-2	·	·	·
Nc1ncnc2c1ncn2[C@@H]1O[C@H](COP(=O)(O)OP(=O)(O)OP(=O)(O)O)[C@H]2OC3(O[C@H]21)C([N+](=O)[O-])=CC(=[N+]([O-])[O-])C=C3[N+](=O)[O-] (stereo partly specified)	2%	·	·	·	·	-2%
C=C1C2CC[C@@]3(C)C(c4ccoc4)OC(=O)C[C@@]13OC1CC(=O)C(C)(C)C(C(OC(C)=O)C(=O)OC)[C@@]12C (stereo partly specified)	?	?	·	·	-14%	7%
CN1Cc2ccccc2[C@@H]2c3cccc4[nH]cc(c34)C[C@H]21	?	5.2µM*	·	·	5.8µM*	-10%
COC(=O)C1=C(c2cccc(OC)c2OC)C[C@@H]2CC[C@H]1N2C	·	-2%	0	9	-13%	·
Cn1ccc(NC(=O)CCl)n1	5µM*	?	-3	-102*	?	4.5µM*
O=S(=O)(c1cccc2ccccc12)N1Cc2ccccc2-n2nncc2C1	·	23µM*	-18	8	12µM*	·
O=C(c1cccs1)N1CCC(C(=O)O)(c2ccccc2)CC1	·	-17%	-2	29	-13%	·
C[C@]12C[C@H]3S[C@H]3C[C@@H]1CC[C@@H]1[C@@H]2CC[C@]2(C)[C@@H](O)CC[C@@H]12	·	-27%[21.1 µM]	·	·	-29%[21.1 µM]	·
CCC(C)C1NC(=O)C(NC(=O)C(CC(C)C)N(C)C(=O)C2CCCN2C(=O)C(C)O)C(C)OC(=O)C(Cc2ccc(OC)cc2)N(C)C(=O)C2CCCN2C(=O)C(CC(C)C)NC(=O)[C@H](C)C(=O)[C@H](C(C)C)OC(=O)CC1O (stereo partly specified)	·	0.037µM*	4	-100*	0.029µM*	·
COc1ccc(C(=O)Oc2c(CN3CCOCC3)cc(Cl)c3cccnc23)cc1OC	·	5µM*	0	0	5.6µM*	·
COc1ccccc1N1C(=O)NC(=O)/C(=C/c2ccc([N+](=O)[O-])s2)C1=O	8%	8.2µM*	19	-62*	15µM*	-4%
CN=C1CN=C(c2ccc[nH]2)c2cc(Cl)ccc2N1	·	0.079µM*	-6	·	0.11µM*	·
Cc1ccc(C)c(S(=O)(=O)c2nnn3c2nc(N2CCCC2)c2sccc23)c1	·	16µM*	2	·	?	·
C=Cn1ccnc1P(O)(=S)c1nc(C)c(CCOC(C)=O)s1 (stereo unspecified)	11µM*	10%	0	4	5%	?
O=C(Nc1cc(C(F)(F)F)ccc1O)Nc1cc(C(F)(F)F)ccc1O	-29%	·	·	·	·	?
COc1cc(C2SCC(=O)Nc3c2c(C)nn3C)ccc1OCc1ccccc1C (stereo unspecified)	·	·	-13	·	·	·
O=C(NC1CCS(=O)(=O)C1)c1cn(Cc2ccccc2)c2ccccc12 (stereo unspecified)	·	·	-3	·	·	·
N[C@H](CP(=O)(O)O)C(=O)O	-6%	21%	·	·	-3%	-2%
O=P1(Oc2ccccc2)CC=CC(COCc2ccccc2)O1 (stereo unspecified)	27%	·	·	·	·	0%
COc1cc(CN2CCN(C(=O)COc3ccccc3)CC2)cc(OC)c1O	·	·	24	·	·	·
